# Most compounds without a hit are left out; they make up all but 3.1% or so of the library.
# Vif-APOBEC3G blk – Vif-A3G binding inhibition | Q9HC16 | HeLa A3G-eYFP + Vif (tagged APOBEC3G with the HIV-1 protein that degrades it), YFP fluorescence, overnight | Potency, µM (series often up to 46.1 µM), for the others: at the highest dose activity, negative = active, actives largely listed as inhibitors | 0.076% of 410,000 active | AID 602310; also: potency is read from the fitted curve at half-maximal effect; % is scaled to controls: 0 for no effect and ±100 for the full control effect; nearly all actives have a fitted effect of over 60% in size
#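 Read-out is eYFP fluorescence (Ex 488/Em 500-530) from Vif-expressing HeLa A3G-eYFP cells; more signal means A3G escaped Vif-mediated degradation. Cells plated overnight, compound pinned in, incubated overnight at 37 deg C.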
# VDR inh – inhibitors of human vitamin D receptor; P11473; VDR-SRC2-3 peptide fluorescence polarization, 2 h; Potency, µM, for inactives: max response, negative = inhibition, actives largely listed as inhibitors; 0.93% of 400,000 active; AID 504847; also: potency is read from the fitted curve at half-maximal effect; % is scaled to controls: 0 for no effect and ±100 for the full control effect
#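 Signal is fluorescence polarization, reporting how far test compounds block the interaction of VDR with the SRC2-3 coregulator peptide after a 2 h room-temperature incubation.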
# Vif-APOBEC3F blk – inhibitors of Vif-A3F interaction | HeLa A3F-eYFP + Vif (tagged APOBEC3F with the HIV-1 protein that degrades it), YFP fluorescence increase | Potency, µM (top dose mostly 46.1 µM), inactives show at the highest dose activity, negative = active | 0.2% of 390,000 active | AID 602313; also: potency is read from the fitted curve at half-maximal effect; % of control where 0% means no effect; nearly all actives have a fitted effect of over 65% in size
#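 HeLa cells stably expressing Vif plus C-terminally eYFP-tagged A3F were seeded, incubated overnight at 37 deg C, dosed with compound, incubated overnight again at 37 deg C. Yellow fluorescence (Ex 488/Em 500-530) reported blocked Vif-mediated A3F-eYFP degradation.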
# TSHR antagonist – antagonists of human thyroid stimulating hormone receptor; P16473; TSHR-expressing cells, TSH-stimulated cAMP HTRF, 2 h; stronger effect = lower value; activity change, negative = inhibition, % at 11.5 µM; 0.2% of 330,000 active; AID 504810;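 active = activity change below a set negative limit, meaning inhibition stronger than a set level, cut at about -70% in these data; inconclusive = activity change between two set negative limits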; also: % is scaled to controls: 0 for no effect and ±100 for the full control effect
#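 Freshly harvested TSHR cells receive pin-tooled compound, then EC80 TSH at 4nM final. After 2 hours at 37 deg C, antibody in lysis buffer and cAMP-d2 are added; 30 minutes at ambient temperature precede the HTRF read.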
# PLK1 PBD block – PLK1 (human) polo-box domain binding inhibition; P53350; Potency, µM, inactives show max response, negative = inhibition, hits mostly inhibitors; 2.8% of 360,000 active; Plk1 PBD binding of FITC phosphopeptide, fluorescence polarization; also: potency is read from the fitted curve at half-maximal effect; series mostly up to about 57 µM; % is scaled to controls: 0 for no effect and ±100 for the full control effect; nearly all actives have a fitted effect of over 65% in size
# Target sequence (P53350 whole entry, looked up, the tested form may be a part): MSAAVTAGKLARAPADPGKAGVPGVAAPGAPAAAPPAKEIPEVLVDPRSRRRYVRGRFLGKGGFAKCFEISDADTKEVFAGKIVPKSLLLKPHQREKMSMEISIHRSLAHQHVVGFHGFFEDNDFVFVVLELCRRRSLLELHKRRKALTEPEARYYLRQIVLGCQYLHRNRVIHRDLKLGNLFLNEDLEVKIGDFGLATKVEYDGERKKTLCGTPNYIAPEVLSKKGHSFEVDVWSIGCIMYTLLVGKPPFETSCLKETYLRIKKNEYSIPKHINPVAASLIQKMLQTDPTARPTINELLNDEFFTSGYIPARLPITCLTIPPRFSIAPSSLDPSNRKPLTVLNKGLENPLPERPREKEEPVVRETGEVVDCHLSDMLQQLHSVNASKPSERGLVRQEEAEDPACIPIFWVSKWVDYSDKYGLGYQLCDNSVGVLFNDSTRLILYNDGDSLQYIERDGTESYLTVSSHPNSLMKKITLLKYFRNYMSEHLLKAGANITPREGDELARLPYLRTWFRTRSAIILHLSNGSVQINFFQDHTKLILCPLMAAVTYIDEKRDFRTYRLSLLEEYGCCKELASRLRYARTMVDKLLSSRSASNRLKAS
# TbPYK confirm – Trypanosoma brucei pyruvate kinase inhibition, cherry-pick confirmation; shares compounds with PLK1 PBD block; recombinant TbPYK, Kinase-Glo ATP luminescence; Potency, µM (highest dose often 76.9 µM), for inactives: at the top dose activity change, negative = inhibition, usual class: inhibitors; 67% of 890 active; AID 720569; also: potency is read from the fitted curve at half-maximal effect; % is scaled to controls: 0 for no effect and ±100 for the full control effect; nearly all actives have a fitted effect of over 70% in size
# TbPYK ADP-Glo – inhibits T. brucei pyruvate kinase in orthogonal ADP-Glo assay | shares compounds with PLK1 PBD block | recombinant TbPYK, ADP-Glo luminescence, 60 min | Potency, µM (doses to about 76.9 µM), inactives show at the highest dose activity change, negative = inhibition, hits mostly inhibitors | 62% of 890 active | AID 720584; also: potency is read from the fitted curve at half-maximal effect; % is scaled to controls: 0 for no effect and ±100 for the full control effect; nearly all actives have a fitted effect of over 75% in size
# Numbers without * were called inactive; ? = inconclusive; . = no result given. Unless noted, calls follow the shape of the dose curve; as a rule, active = well fitted curve in the direction sought with a large enough effect; inconclusive = small, poorly fitted or top-dose-only effect, or another doubt; inactive = no such curve, though single readings can be large; an effect the other way counts as inactive or inconclusive.
SMILES,Vif-APOBEC3G blk,VDR inh,Vif-APOBEC3F blk,TSHR antagonist,PLK1 PBD block,TbPYK confirm,TbPYK ADP-Glo
O=S1(=O)C2CC3OC2(CC3c2ccc(F)cc2)CN1Cc1ccc(Cl)cc1 (stereo not given),-0.7%,6.0%,.,.,.,.,.
O=C(c1ccco1)N1CCC2(CCCN(c3ccncc3)C2)CC1,.,4.2%,.,.,.,.,.
CN1C(=CC=C2C=C(I)C(=O)C(I)=C2)C(C)(C)c2ccccc21,-1.9%,5.8%,-8.0%,-1.8,55.0%,?,5.5%
O=C1CCCc2cc(S(=O)(=O)NCC3CCC(C(=O)NCc4ccc(F)cc4)CC3)ccc2N1 (stereo not given),3.4%,-7.2%,4.1%,.,.,.,.
CCCCCCCCSC1=CC(=O)C(OC)=C(OC)C1=O,?,.,3.4%,.,2.38µM*,2.82µM*,3.98µM*
COc1ccccc1NS(=O)(=O)c1cc(NC(=O)Nc2ccccc2)ccc1N1CCCCC1,-0.2%,-6.3%,-9.0%,-0.9,?,.,.
NC(N)=NCCC[C@H](N)C(=O)NCC(=O)N[C@@H](CC(=O)O)C(=O)N[C@@H](CO)C(=O)O,.,8.6%,.,.,.,.,.
Cc1[nH]c2ccccc2c1C1=CC(=O)C=CC1=O,?,28.2µM*,?,.,3.36µM*,0.562µM*,2.82µM*
O=c1c(-c2cc(-c3ccccc3)nc3c2COc2ccccc2-3)coc2ccc(Cl)cc12,-0.7%,6.9%,0.2%,.,.,.,.
CNc1nc(-c2ccccc2)[n+](-c2ccc(C)cc2)s1,-0.4%,?,-24.4%,25.7,1.5µM*,1µM*,1.78µM*
CCOC(=O)C1=C(C)N=c2s/c(=C/c3ccco3)c(=O)n2C1c1cccc(OC)c1 (stereo not given),-9.7%,16.3%,.,-28.8,-1.6%,.,.
COc1cccc(C(=O)CSc2nnc(CNS(C)(=O)=O)n2-c2ccc(C)cc2)c1,4.3%,?,-5.8%,-9.4,-18.9%,?,28.2µM*
COC(=O)/C(=N\Nc1ccccc1)Sc1nnc(-c2ccc(OC)cc2)n1C,-1.0%,-3.8%,6.9%,-1.9,-4.2%,17.8µM*,17.8µM*
Cc1cc2ccccc2c[n+]1C1CCCCC1,3.2%,.,.,.,.,.,.
CCOC(=O)c1ccc(NC(=O)CN2C(=O)CSC2=O)cc1,-1.4%,15.5%,-7.4%,0.1,-1.6%,0.5%,-7.0%
Cc1c(CBr)[n+](=O)c2c(n1[O-])C(Br)CCC2Br (stereo not given),-0.3%,35.5µM*,-4.6%,3.9,26.7µM*,1.12µM*,3.55µM*
CC(C)(C)C1CCc2nc(NC(=O)c3cccc(Cl)c3)sc2C1 (stereo not given),3.0%,5.7%,0.3%,.,.,.,.
CCCC1Nc2ccc(C(=O)O)cc2C2C=CCC12 (stereo not given),0.4%,-37.5%,-13.7%,35.9,?,.,.
CCn1cc(C(=O)NCC(OC)OC)c(=O)c2cc(S(=O)(=O)N3CCOCC3)ccc21,1.3%,-21.7%,-5.7%,-38.3,-11.6%,.,.
CCOc1ccc(-n2c(SCc3ccc([N+](=O)[O-])cc3)nnc2-c2ccccc2)cc1,0.0%,0.4%,2.7%,82.9,5.1%,11.2µM*,8.91µM*
O=C(O)/C=C/C(=O)NNC(=O)c1cc(-c2ccccc2)n[nH]1,1.6%,?,-1.1%,7.3,29.9µM*,?,?
CCOc1ccccc1N1CSC2=C(C#N)C(c3c(OC)ccc4ccccc34)CC(=O)N2C1 (stereo not given),-5.3%,?,-13.0%,0.1,18.9µM*,1.41µM*,1.78µM*
CC(NS(=O)(=O)c1ccc2c(c1)OCCO2)c1ccccc1 (stereo not given),0.9%,-0.6%,-9.6%,6.9,-3.6%,.,.
COc1ccc(CCNC(=O)CSc2ccc3ccccc3c2)cc1OC,5.8%,?,-13.1%,17.5,-2.7%,.,.
Cc1cccc(C2=N[C@@H](CC(C)C)CO2)c1,.,2.7%,.,.,.,.,.
SMILES,Vif-APOBEC3G blk,VDR inh,Vif-APOBEC3F blk,TSHR antagonist,PLK1 PBD block,TbPYK confirm,TbPYK ADP-Glo
Cc1nc(SCC(=O)c2cccc([N+](=O)[O-])c2)n[nH]1,-1.6%,25.1µM*,-3.9%,20.2,?,?,?
C[C@H]1OC(=O)CC[C@@H]2[C@]1(C)CCC1[C@@]2(C)CC[C@@]2(C)C3CC(C)(C)CC[C@]3(CO)CC[C@]12C (stereo not given in full),.,-0.1%,.,.,.,.,.
CC(=O)/C(=N\Nc1ccc(Cl)cc1Cl)Sc1nnc(-c2ccccc2)n1-c1ccccc1,-1.0%,-12.2%,-5.7%,16.1,-8.6%,?,14.1µM*
O=C(CSc1cn(CC(=O)N2CCCCCC2)c2ccccc12)NCC1CCCO1 (stereo not given),2.1%,2.6%,5.1%,5.4,-20.0%,.,.
COc1ccc(C(Nc2ccccn2)c2oc(CO)cc(=O)c2O)cc1 (stereo not given),1.7%,?,2.0%,-2.7,23.8µM*,39.7%,16.4%
C/C(Cn1nc([N+](=O)[O-])cc1C)=N\NC(=O)COc1c(Cl)cc(Cl)cc1Cl,?,-7.1%,-2.5%,7.0,-8.6%,2.1%,-2.9%
O=C(O)C(Cc1ccccc1)N1C(=O)C=CC1=O (stereo not given),1.9%,.,0.7%,.,6.7µM*,17.8µM*,31.6µM*
O=[N+]([O-])c1ccc2c(c1)-c1ccccc1C2O (stereo not given),0.6%,.,-1.2%,.,8.44µM*,?,35.5µM*
CC1Cc2ccccc2C[N+]1(C)CC(=O)c1ccc(I)cc1 (stereo not given),1.6%,.,.,.,.,.,.
O=C(Cn1cc(S(=O)(=O)Cc2ccc([N+](=O)[O-])cc2)c2ccccc21)N1CCOCC1,-0.7%,4.6%,-12.9%,-3.4,-22.2%,15.8µM*,25.1µM*

# Screens (PubChem)
